According to PMC4336329 (PLoS ONE, 2015):
In all, about 310,000 compounds went through this assay and about 14,000 (4.5%) showed an effect of 50% or more. Effects have a minus sign here. The full list was thinned out, with strong results kept by preference.

Molecular target: human ether-à-go-go-related gene (hERG) potassium channel (human, UniProt Q12809)
Test: primary screen, population patch clamp on CHO cells stably expressing hERG; higher = less effect of the substance
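Also: peak tail current of the secondary pulse compared with the same well before compound.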

Chain of human ether-à-go-go-related gene (hERG) potassium channel (Q12809 whole entry, looked up): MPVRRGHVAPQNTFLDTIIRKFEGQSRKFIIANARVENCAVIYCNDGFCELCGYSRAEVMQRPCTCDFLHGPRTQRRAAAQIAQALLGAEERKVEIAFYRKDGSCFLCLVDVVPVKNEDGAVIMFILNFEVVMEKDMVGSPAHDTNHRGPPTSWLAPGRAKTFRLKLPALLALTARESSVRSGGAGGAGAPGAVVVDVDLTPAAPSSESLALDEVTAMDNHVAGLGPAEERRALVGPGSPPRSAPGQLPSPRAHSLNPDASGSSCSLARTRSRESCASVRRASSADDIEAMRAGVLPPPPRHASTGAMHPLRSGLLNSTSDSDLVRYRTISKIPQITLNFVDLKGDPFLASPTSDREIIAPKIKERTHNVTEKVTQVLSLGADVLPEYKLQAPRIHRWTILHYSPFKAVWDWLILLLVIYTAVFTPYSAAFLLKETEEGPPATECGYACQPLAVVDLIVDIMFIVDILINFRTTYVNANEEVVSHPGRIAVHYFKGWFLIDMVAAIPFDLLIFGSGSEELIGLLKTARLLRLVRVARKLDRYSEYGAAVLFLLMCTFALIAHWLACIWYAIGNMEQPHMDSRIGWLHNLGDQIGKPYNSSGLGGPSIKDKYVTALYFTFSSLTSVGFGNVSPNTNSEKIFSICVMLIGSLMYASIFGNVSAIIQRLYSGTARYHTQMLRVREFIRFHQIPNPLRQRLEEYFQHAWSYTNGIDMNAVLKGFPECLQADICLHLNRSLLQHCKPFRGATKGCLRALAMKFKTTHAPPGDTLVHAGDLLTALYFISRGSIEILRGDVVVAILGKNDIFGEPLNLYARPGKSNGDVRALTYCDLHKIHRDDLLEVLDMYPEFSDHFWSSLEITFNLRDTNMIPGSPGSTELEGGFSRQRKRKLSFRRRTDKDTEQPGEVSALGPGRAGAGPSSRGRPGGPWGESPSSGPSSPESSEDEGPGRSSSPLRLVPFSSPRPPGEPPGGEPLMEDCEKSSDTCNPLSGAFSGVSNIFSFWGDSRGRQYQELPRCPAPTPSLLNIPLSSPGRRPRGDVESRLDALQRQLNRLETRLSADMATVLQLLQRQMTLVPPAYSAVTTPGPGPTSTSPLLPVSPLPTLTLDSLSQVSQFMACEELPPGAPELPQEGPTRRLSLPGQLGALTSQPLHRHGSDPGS

Row | Structure (SMILES) | hERG current change (%, negative = inhibition) at 10uM [%]
1 | O=c1nc(-c2ccccc2)c2ccccc2[nH]1 | -1.29
2 | Cc1ccccc1OCC(=O)Nc1cccc(S(=O)(=O)NC2=NCCCCC2)c1 | -7.89
3 | CC(CCc1ccccc1)N1CCN(Cc2ccccc2)CC1 (stereo not shown) | -75.2
4 | Cn1cnnc1SCC(=O)N1N=C2/C(=C/c3ccco3)CCCC2C1c1ccco1 (stereo not shown) | -25.6
5 | NC(=O)C1CCCN(CC(=O)Nc2ccccc2C(=O)NC2CC2)C1 (stereo not shown) | -10.7
6 | Nc1cc2c(cc1[N+](=O)[O-])OCCOCCOCCO2 | 0.413
7 | Cc1ccccc1CCNC(=O)C1CCCN(c2cnccn2)C1 (stereo not shown) | -0.76
8 | COc1ccc2[nH]c(CN3CCN(CC(C)C)C(CCO)C3)c(C)c2c1 (stereo not shown) | 5.18
9 | COc1ccc(O)c(CN2CCCC(N3CCc4ccccc4C3)C2)c1 (stereo not shown) | -46.6
10 | O=C(/C=C/c1ccco1)Nc1cccc2cccnc12 | -1.87
11 | Cc1ccc(-c2cc(C(=O)NCCCn3ccnc3)c3cc(Br)ccc3n2)o1 | -73.8
12 | Cc1cccc(N2CCN(C(=O)CCN3C(=O)C4C5C=CC(C5)C4C3=O)CC2C)c1 (stereo not shown) | -18.2
13 | O=C(Nc1cccc(F)c1)C1CCN(C(=O)c2ccco2)CC1 | -26.4
14 | COCCn1c(C)cc(/C=N/NC(=O)c2cc3ccccc3cc2O)c1C | 10.3
15 | Cc1cc(C)n2ncnc2n1 | 2.2
16 | CCCn1c(=O)c(C(=O)NCCc2ccc(OC)c(OC)c2)c(O)c2ccccc21 | 10.5
17 | Cc1ccc(C(C)(C)C)cc1S(=O)(=O)Nc1ncnc2sccc12 | 12.2
18 | Nc1nc2n(n1)C(c1cccs1)CC(c1ccc(F)cc1)N2 (stereo not shown) | -33.9
19 | COc1ccc(C)cc1NC(=O)Nc1ccc(C(=O)N2CCCC2)cc1 | -23
20 | COCOc1ccc(-c2oc3c(C/C=C(\C)CCC=C(C)C)ccc(O)c3c(=O)c2OCOC)c(OCOC)c1 | -9.2
21 | CCc1ccc(CNC(=O)C2CCC(=O)N(CCc3ccc(Cl)cc3)C2)nc1 (stereo not shown) | -67
22 | Cc1ccc(C#CC[N+]2(C)CCCCC2)cc1.[Br-] | 14
23 | COc1cccc(Cn2cccc(NC(=O)Nc3cccc(C#N)c3)c2=O)c1 | 6.1

Row | Structure (SMILES) | hERG current change (%, negative = inhibition) at 10uM [%]
24 | COc1cccc(NC(=O)CN(C)CC(=O)NC(C)c2ccccc2)c1 (stereo not shown) | -8.48
25 | COc1ccc(CCNC(=O)C2CCN(Cc3nc(-c4ccccc4C)oc3C)CC2)cc1OC | -79.2
26 | CCOC(=O)N1CCC(NS(=O)(=O)c2cc3c(cc2C)NC(=O)CO3)CC1 | -7.84
27 | c1ccc(CNc2nc3ccccc3n3cnnc23)nc1 | 0.696
28 | C#CCOC(=O)CCCNc1ccc([N+](=O)[O-])cc1[N+](=O)[O-] | -51.1
29 | CC(CC(=O)OCC(=O)NCc1ccc(Cl)cc1)c1ccccc1 (stereo not shown) | -7.65
30 | CCC(C)N=C1Sc2nc3ccc(C)cc3cc2CN1CCOC (stereo not shown) | -79
31 | CCc1ccc(NC(=O)NCCN2CCN(c3ccc(OC)cc3)CC2)cc1 | -14.1
32 | COc1cccc(C2CC(c3cccc(NS(C)(=O)=O)c3)=NN2C(=O)c2ccccc2)c1OC (stereo not shown) | -40.5
33 | CC(=O)N1c2ccc(S(=O)(=O)N3CCCC(C(=O)N4CCCCC4)C3)cc2CC1C (stereo not shown) | 19.2
34 | CCCCN(C(=O)c1ccc([N+](=O)[O-])s1)c1c(N)n(CC(C)C)c(=O)[nH]c1=O | 5.29
35 | COc1ccc(NC(=O)NCCN2CCc3ccccc3C2)cc1 | -34.6
36 | COc1ccc(/C(N)=N/OC(=O)c2ccc(C)c([N+](=O)[O-])c2)cc1OC | 10.1
37 | Cc1ccc(S(=O)(=O)N(CC(O)CN(C)C)c2ccccc2)cc1.Cl (stereo not shown) | -65.6
38 | Cc1ccc(NC(=O)CSc2nc3ccccc3c(=O)n2Cc2cccs2)cc1 | 7.4
39 | COC(=O)c1ccccc1S(=O)(=O)Nc1ccc(OC)nc1 | -0.17
40 | Cc1cc(C(=O)COC(=O)c2cccnc2Cl)c(C)n1CC1CCCO1 (stereo not shown) | -20.1
41 | CCN1CCC[C@H]1CNC(=O)c1c(OC)ccc(Br)c1OC.Cl | -12.2
42 | Cc1cc(C)nc(/N=C(\N)Nc2ccc(CC(=O)OC(C)C)cc2)n1 | -67.6
43 | Cc1cc(NC(=O)CSc2nnc(COc3ccccc3)n2Cc2ccco2)no1 | 2.24
44 | Cc1ccc(CN(Cc2cccnc2)C(=S)Nc2cccc(Cl)c2C)cc1 | 8.32
45 | CCN(CC)CCNC(=O)COc1ccc(OC)cc1.Cl | -9.07
46 | N=c1c2c(ncn1CCN1CCOCC1)Oc1ccc3ccccc3c1C2c1ccccc1 (stereo not shown) | -49.3
